Source: PubChem
Giardia killer = Small Molecules that selectively kill Giardia lamblia: qHTS | Giardia lamblia trophozoite viability | activity change, % at 7.66 µM, hits read low | 340,000 compounds, 0.15% hits | AID 540267, 2011; in the data active = activity change below about -80%; inconclusive = between about -30% and that limit;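 also: parasites exposed to compound for two days anaerobically before the ATP read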
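Viability, read as ATP luminescence: trophozoites at 100 cells/well, compound added, 48 hrs anaerobic at 37 deg C, then 15-30 min room-temperature development before reading.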
MCF10A rerep = A quantitative high throughput screen for small molecules that induce DNA re-replication in MCF 10a normal breast cells | MCF 10A DNA re-replication, Hoechst nuclear intensity, 48 h | Potency, µM (top dose mostly 46.1 µM), hits mostly activators | 350,000 compounds, 2.9% hits; also: nearly all actives have a fitted effect of over 50% in size
Vif-APOBEC3F blk = qHTS for Inhibitors of Vif-A3F Interactions: qHTS; HeLa A3F-eYFP + Vif (tagged APOBEC3F with the HIV-1 protein that degrades it), YFP fluorescence increase; Potency, µM (top dose mostly 46.1 µM); 390,000 compounds, 0.2% hits; also: nearly all actives have a fitted effect of over 65% in size
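HeLa cells stably expressing Vif plus C-terminally eYFP-tagged A3F were seeded, incubated overnight at 37 deg C, dosed with compound, incubated overnight again at 37 deg C. Yellow fluorescence (Ex 488/Em 500-530) reported blocked Vif-mediated A3F-eYFP degradation.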
SW480 rereplic = A quantitative high throughput screen for small molecules that induce DNA re-replication in SW480 colon adenocarcinoma cells. 340,000 compounds, 1.8% hits. AID 624297, 2012. Potency, µM (doses to about 46.1 µM), hits mostly activators. SW480 DNA re-replication, Hoechst DNA content imaging, 48 h; also: nearly all actives have a fitted effect of over 55% in size
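DNA re-replication was detected as more nuclei of elevated Hoechst intensity after 48 hr exposure to compound (23 nL pinned per well of 250 cells).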
Vif-A3G inh = qHTS for Inhibitors of Vif-A3G Interactions: qHTS; Potency, µM (titrated, usually from 46.1 µM), hits mostly inhibitors; DNA dC->dU-editing enzyme APOBEC-3G (Homo sapiens), Q9HC16; AID 602310, 2012; HeLa A3G-eYFP + Vif (tagged APOBEC3G with the HIV-1 protein that degrades it), YFP fluorescence, overnight; 410,000 compounds, 0.076% hits; also: nearly all actives have a fitted effect of over 60% in size
Target sequence (Q9HC16 whole entry, looked up): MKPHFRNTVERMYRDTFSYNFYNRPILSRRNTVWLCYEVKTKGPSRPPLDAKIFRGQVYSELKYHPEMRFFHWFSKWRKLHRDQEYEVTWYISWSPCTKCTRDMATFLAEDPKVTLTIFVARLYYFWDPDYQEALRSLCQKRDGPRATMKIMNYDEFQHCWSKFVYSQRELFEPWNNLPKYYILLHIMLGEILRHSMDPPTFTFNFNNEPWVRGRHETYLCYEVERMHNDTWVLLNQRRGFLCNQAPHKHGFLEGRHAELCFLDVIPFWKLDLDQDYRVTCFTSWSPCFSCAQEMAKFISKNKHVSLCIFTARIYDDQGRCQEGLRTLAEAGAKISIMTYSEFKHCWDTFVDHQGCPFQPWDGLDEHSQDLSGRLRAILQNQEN
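Read-out is eYFP fluorescence (Ex 488/Em 500-530) from Vif-expressing HeLa A3G-eYFP cells; more signal means A3G escaped Vif-mediated degradation. Cells plated overnight, compound pinned in, incubated overnight at 37 deg C.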
IL1B secr inh = qHTS for Inhibitors of Inflammasome Signaling: IL-1-beta AlphaLISA Primary Screen | THP-1 LPS/ATP IL-1B secretion, AlphaLISA, 16 h; stronger effect = lower value | activity change, % at 57.5 µM | 360,000 compounds, 4.7% hits; in the data active = activity change below about -50%; inconclusive = mostly about -30% to -49%
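THP-1 cells pretreated 1 hr with compounds (up to 57.5 uM final), then stimulated with LPS (250 ng/mL final) plus ATP (1.25 mM final); secreted IL-1B measured by AlphaLISA after 16 hr, decreased signal indicating inhibition.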
Of the large screens only hits and unclear results are named; the others gave an inactive call; ! = not active in a repeat. The list is not random: actives were taken first. Their share in the collection is about 6.9%. Unless noted, calls follow the shape of the dose curve; as a rule, active = well fitted curve in the direction sought with a large enough effect; inconclusive = small, poorly fitted or top-dose-only effect, or another doubt; inactive = no such curve, though single readings can be large; an effect the other way counts as inactive or inconclusive.

COc1ccc(CC(=O)NC2CC(=O)N(c3cccc(F)c3)C2)cc1 (stereo not given)	none (no result: Giardia killer, MCF10A rerep, SW480 rereplic, IL1B secr inh)
O=C1N/C(=N\N=C\c2cccs2)SC1Cc1cccc(Cl)c1Cl (stereo not given)	MCF10A rerep 1.5µM, SW480 rereplic 7.3µM, Vif-A3G inh inconclusive
CC(=O)c1ccc(Nc2nc3c(S(=O)(=O)c4ccccc4)nnn3c3ccc(Cl)cc23)cc1	none (no result: Giardia killer, MCF10A rerep, SW480 rereplic, IL1B secr inh)
COc1cccc(Nc2nc3ccc(C(=O)c4ccccc4)cc3n3cnnc23)c1	MCF10A rerep 9.2µM, SW480 rereplic 18µM
Cc1ccccc1CN1C(=O)c2ccccc2Sc2ccc(C(=O)NC(C)c3ccccc3)cc21 (stereo not given)	none (no result: Giardia killer, MCF10A rerep, SW480 rereplic, IL1B secr inh)
O=C(CC1Sc2ccccc2NC1=O)NNc1ccc(Cl)cc1Cl (stereo not given)	IL1B secr inh -58
O=C(Nc1ccccc1NC(=O)c1c(F)c(F)c(F)c(F)c1F)c1c(F)c(F)c(F)c(F)c1F	SW480 rereplic inconclusive, IL1B secr inh -107.9
CC(=O)NC(c1cc(Cl)c2cccnc2c1O)C(C)C (stereo not given)	Vif-APOBEC3F blk 8.91µM, SW480 rereplic inconclusive (no result: IL1B secr inh)
O=C(CCC(=O)N1CC2CCCN2c2ccccc21)NCc1cccc(Cl)c1 (stereo not given)	none (no result: Giardia killer, MCF10A rerep, SW480 rereplic, IL1B secr inh)
NNc1nc(-c2ccccc2)nc2sc3c(c12)CCCC3	none
Cc1ccccc1NC(=O)CSc1nc(COc2ccccc2)nc2ccccc12	none
COc1ccc([C@H]2CC(=O)C=C(c3ccc4[nH]ccc4c3)C2)cc1OC	none
O=C(CC1Sc2ccccc2NC1=O)NCc1ccccc1 (stereo not given)	none
CC1Cc2ccccc2N1c1ncnc(N)c1[N+](=O)[O-] (stereo not given)	Giardia killer inconclusive, MCF10A rerep inconclusive, IL1B secr inh -92
Cc1cc(C)c(S(=O)(=O)Nc2cnc3ccccc3c2)c(C)c1	IL1B secr inh -73
NC(=NCc1ccccc1)NN=Cc1ccnc2ccccc12	IL1B secr inh -110 (no result: Giardia killer, MCF10A rerep, Vif-APOBEC3F blk, SW480 rereplic)
OCC1(Cc2ccc(Cl)cc2)CCN(Cc2ccc3nsnc3c2)CC1	MCF10A rerep inconclusive, IL1B secr inh -78
C=CCNC(=S)N/N=C/c1ccc(-c2ccc(OC)cc2)o1	MCF10A rerep 20.6µM, SW480 rereplic inconclusive
COc1ccccc1C(=O)Nc1cccc(NC(=O)c2ccccc2C)c1	IL1B secr inh -70
Cc1nn(C(=O)c2ccccc2F)c(C)c1S(=O)(=O)N1CCOCC1	none (no result: Giardia killer, MCF10A rerep, SW480 rereplic, IL1B secr inh)
COc1ccc(Cl)cc1NC(=O)NCC1CCN(C(=O)OC(C)(C)C)CC1	IL1B secr inh -55
Cc1cccc(NC(=O)c2ccc([N+](=O)[O-])o2)n1	Giardia killer inconclusive, MCF10A rerep inconclusive, SW480 rereplic 3.7µM
O=C(Nc1ccc2nc3n(c(=O)c2c1)CCCC3)c1cc([N+](=O)[O-])ccc1F	MCF10A rerep 15µM, SW480 rereplic 15µM, IL1B secr inh -105
Cc1cc(N2CCOCC2)n2ncc(-c3ccc(Cl)cc3)c2n1	SW480 rereplic 20.6µM
Cc1ccccc1CC(=O)c1ccc(O)c(C)c1O	MCF10A rerep inconclusive, IL1B secr inh -55
Cc1nn(-c2ccccc2)nc1CNC(=O)CC(C)(C)C	Giardia killer inconclusive
COCCNC(=O)c1c(NC(=O)c2cc(=O)c3cc(C)cc(C)c3o2)sc2c1CCCC2	none (no result: Giardia killer, MCF10A rerep, SW480 rereplic, IL1B secr inh)
Cc1ccc(OCC(=O)N/N=C/c2ccc([N+](=O)[O-])o2)cc1	Giardia killer -101.2
Nc1ccc(CSc2ccc(Cl)cc2)c(Cl)c1	MCF10A rerep 21µM, SW480 rereplic inconclusive
O=C1c2ccccc2C(=O)N1CCc1c[nH]c2ccccc12	none
CCCCN(C(=O)c1ccc([N+](=O)[O-])s1)c1c(N)n(CC(C)C)c(=O)[nH]c1=O	Vif-APOBEC3F blk inconclusive
O=[N+]([O-])c1ccc(C=NNc2ccc(S(=O)(=O)O)cc2)cc1	none
COc1ccccc1N1CCN(c2ccc(-c3nc(-c4ccccc4)no3)cc2[N+](=O)[O-])CC1	none (no result: Giardia killer, MCF10A rerep, SW480 rereplic, IL1B secr inh)
COc1ccc2c(c1)c1c(c(=O)n(Cc3ccccc3)c(=O)n1Cc1ccc(C)cc1)n2C	none (no result: Giardia killer, MCF10A rerep, SW480 rereplic, IL1B secr inh)
CCCCn1c(N)c(N(CCC(C)C)C(=O)c2ccc([N+](=O)[O-])s2)c(=O)[nH]c1=O	MCF10A rerep 23µM, Vif-APOBEC3F blk inconclusive, SW480 rereplic inconclusive
C=C1CCN(C(C(=O)O)C(C)C)S(=O)(=O)c2ccccc21 (stereo not given)	none (no result: MCF10A rerep, Vif-APOBEC3F blk, SW480 rereplic, IL1B secr inh)
O=S(=O)(Nc1cccc2c1ccc1cccn12)c1cccs1	MCF10A rerep 14.1µM
CCOc1ccc(Cl)cc1CNCCCSc1nnnn1C	none (no result: Giardia killer, MCF10A rerep, SW480 rereplic, IL1B secr inh)
O=[N+]([O-])c1ccc(N/N=C/c2ccc[nH]2)cc1	Vif-APOBEC3F blk inconclusive, IL1B secr inh -76.8
CCCOC(=O)c1ccc(Oc2cn[nH]c2-c2ccc(OCC)cc2O)cc1	MCF10A rerep inconclusive, SW480 rereplic inconclusive, IL1B secr inh -75
Cc1cc2nc(/C(C#N)=C\c3ccc(-c4ccccc4C(=O)O)o3)[nH]c2cc1C	none
CCOc1ccc(S(=O)(=O)NCC(c2ccco2)S(=O)(=O)c2ccc(F)cc2)cc1 (stereo not given)	none (no result: Giardia killer, MCF10A rerep, SW480 rereplic, IL1B secr inh)
COc1cccc(Cn2c(=O)c3[nH]cnc3n(-c3ccccc3C)c2=O)c1	none
COc1ccc(-c2nc(C#N)c(N3CCc4ccccc4C3)o2)cc1OC	MCF10A rerep inconclusive, Vif-APOBEC3F blk inconclusive, IL1B secr inh -52
O=C(C1=NNCC1c1ccc(Cl)cc1)C1CO1 (stereo not given)	MCF10A rerep inconclusive, SW480 rereplic inconclusive, IL1B secr inh -67
CC1(C)C2CC[C@]1(C)[C@@H](O)C2	none (no result: Giardia killer, Vif-APOBEC3F blk, Vif-A3G inh, IL1B secr inh)
Cc1cn2c(=O)c(S(=O)(=O)NCc3ccccc3Cl)c(C)nc2s1	none (no result: Giardia killer, MCF10A rerep, SW480 rereplic, IL1B secr inh)
O=C1C=CC(=O)N1c1ccc2c(c1)C(NC(=O)C(F)(F)F)c1ccccc1-2 (stereo not given)	MCF10A rerep inconclusive, SW480 rereplic 8.2µM, IL1B secr inh -81
